Our source for the Potency values is PubChem BioAssay AID2662 (National Center for Advancing Translational Sciences (NCATS), 2010).

Molecules are shown by their SMILES. Screen size: about 290,000 compounds; about 110 (0.038%) were called active. Entries that show only a call come without a potency. Another 3% or so got no clear call; they are omitted. The call rests on the fitted dose curve; in most records, active means well fitted inhibition curve with a large enough effect in the polarisation, with a control signal flat (not every such curve was filed as active); inconclusive means small, poorly fitted or top-dose-only effect, or effect the other way, or a change in a side signal; inactive means no such curve, though single readings can be large or run the other way; the % refers to the polarisation. This excerpt belongs to a sample that is enriched for actives.
Potency means the concentration at half of the fitted maximal effect.

This assay deals with Histone-lysine N-methyltransferase 2A (Homo sapiens) (UniProt Q03164). Nature of the assay: qHTS Fluorescence Polarization Assay for Inhibitors of MLL CXXC domain - DNA interaction. Conditions: MLL-CXXC / FITC-HOXA9 DNA fluorescence polarization; series mostly up to 115 µM. The text has this: NIH Chemical Genomics Center [NCGC] NIH Molecular Libraries Probe Production centers Network [MLPCN] MLPCN Grant: DA027717-01A1 Assay Submitter (PI): John Bushweller NCGC Assay Overview: The MLL (Mixed Lineage Luekemia) gene is involved in chromosomal translocation that results in either acute lymphoid leukemia (ALL) or acute myeloid leukemia (AML). Chromasomal translocation of MLL gene is responsible for the fusion of N-terminal MLL to more than 60 different partner genes in frame. Many of the MLL partner genes contain transcription activation domains or function as transcriptional activators. Despite the heterogeneity of fusion partners, the N-terminus of MLL fusion proteins always consists of the N-terminal menin binding motif and the CXXC domain. The MLL-CXXC domain specifically recognizes unmethylated CpG sequences of the HOX-A gene. Disruption of the MLL-CXXC and HOX-A gene interaction leads to down regulation of HOX-A gene expression and may potentially reverse leukemogenesis. We have miniaturized and optimized an in-vitro assay to screen for inhibitors of the MLL-CXXC domain and HOX-A DNA interaction, which could have utility in MLL fusion leukemias.
Sequence of Histone-lysine N-methyltransferase 2A (Homo sapiens) (Q03164 whole entry, looked up, the tested form may be a part): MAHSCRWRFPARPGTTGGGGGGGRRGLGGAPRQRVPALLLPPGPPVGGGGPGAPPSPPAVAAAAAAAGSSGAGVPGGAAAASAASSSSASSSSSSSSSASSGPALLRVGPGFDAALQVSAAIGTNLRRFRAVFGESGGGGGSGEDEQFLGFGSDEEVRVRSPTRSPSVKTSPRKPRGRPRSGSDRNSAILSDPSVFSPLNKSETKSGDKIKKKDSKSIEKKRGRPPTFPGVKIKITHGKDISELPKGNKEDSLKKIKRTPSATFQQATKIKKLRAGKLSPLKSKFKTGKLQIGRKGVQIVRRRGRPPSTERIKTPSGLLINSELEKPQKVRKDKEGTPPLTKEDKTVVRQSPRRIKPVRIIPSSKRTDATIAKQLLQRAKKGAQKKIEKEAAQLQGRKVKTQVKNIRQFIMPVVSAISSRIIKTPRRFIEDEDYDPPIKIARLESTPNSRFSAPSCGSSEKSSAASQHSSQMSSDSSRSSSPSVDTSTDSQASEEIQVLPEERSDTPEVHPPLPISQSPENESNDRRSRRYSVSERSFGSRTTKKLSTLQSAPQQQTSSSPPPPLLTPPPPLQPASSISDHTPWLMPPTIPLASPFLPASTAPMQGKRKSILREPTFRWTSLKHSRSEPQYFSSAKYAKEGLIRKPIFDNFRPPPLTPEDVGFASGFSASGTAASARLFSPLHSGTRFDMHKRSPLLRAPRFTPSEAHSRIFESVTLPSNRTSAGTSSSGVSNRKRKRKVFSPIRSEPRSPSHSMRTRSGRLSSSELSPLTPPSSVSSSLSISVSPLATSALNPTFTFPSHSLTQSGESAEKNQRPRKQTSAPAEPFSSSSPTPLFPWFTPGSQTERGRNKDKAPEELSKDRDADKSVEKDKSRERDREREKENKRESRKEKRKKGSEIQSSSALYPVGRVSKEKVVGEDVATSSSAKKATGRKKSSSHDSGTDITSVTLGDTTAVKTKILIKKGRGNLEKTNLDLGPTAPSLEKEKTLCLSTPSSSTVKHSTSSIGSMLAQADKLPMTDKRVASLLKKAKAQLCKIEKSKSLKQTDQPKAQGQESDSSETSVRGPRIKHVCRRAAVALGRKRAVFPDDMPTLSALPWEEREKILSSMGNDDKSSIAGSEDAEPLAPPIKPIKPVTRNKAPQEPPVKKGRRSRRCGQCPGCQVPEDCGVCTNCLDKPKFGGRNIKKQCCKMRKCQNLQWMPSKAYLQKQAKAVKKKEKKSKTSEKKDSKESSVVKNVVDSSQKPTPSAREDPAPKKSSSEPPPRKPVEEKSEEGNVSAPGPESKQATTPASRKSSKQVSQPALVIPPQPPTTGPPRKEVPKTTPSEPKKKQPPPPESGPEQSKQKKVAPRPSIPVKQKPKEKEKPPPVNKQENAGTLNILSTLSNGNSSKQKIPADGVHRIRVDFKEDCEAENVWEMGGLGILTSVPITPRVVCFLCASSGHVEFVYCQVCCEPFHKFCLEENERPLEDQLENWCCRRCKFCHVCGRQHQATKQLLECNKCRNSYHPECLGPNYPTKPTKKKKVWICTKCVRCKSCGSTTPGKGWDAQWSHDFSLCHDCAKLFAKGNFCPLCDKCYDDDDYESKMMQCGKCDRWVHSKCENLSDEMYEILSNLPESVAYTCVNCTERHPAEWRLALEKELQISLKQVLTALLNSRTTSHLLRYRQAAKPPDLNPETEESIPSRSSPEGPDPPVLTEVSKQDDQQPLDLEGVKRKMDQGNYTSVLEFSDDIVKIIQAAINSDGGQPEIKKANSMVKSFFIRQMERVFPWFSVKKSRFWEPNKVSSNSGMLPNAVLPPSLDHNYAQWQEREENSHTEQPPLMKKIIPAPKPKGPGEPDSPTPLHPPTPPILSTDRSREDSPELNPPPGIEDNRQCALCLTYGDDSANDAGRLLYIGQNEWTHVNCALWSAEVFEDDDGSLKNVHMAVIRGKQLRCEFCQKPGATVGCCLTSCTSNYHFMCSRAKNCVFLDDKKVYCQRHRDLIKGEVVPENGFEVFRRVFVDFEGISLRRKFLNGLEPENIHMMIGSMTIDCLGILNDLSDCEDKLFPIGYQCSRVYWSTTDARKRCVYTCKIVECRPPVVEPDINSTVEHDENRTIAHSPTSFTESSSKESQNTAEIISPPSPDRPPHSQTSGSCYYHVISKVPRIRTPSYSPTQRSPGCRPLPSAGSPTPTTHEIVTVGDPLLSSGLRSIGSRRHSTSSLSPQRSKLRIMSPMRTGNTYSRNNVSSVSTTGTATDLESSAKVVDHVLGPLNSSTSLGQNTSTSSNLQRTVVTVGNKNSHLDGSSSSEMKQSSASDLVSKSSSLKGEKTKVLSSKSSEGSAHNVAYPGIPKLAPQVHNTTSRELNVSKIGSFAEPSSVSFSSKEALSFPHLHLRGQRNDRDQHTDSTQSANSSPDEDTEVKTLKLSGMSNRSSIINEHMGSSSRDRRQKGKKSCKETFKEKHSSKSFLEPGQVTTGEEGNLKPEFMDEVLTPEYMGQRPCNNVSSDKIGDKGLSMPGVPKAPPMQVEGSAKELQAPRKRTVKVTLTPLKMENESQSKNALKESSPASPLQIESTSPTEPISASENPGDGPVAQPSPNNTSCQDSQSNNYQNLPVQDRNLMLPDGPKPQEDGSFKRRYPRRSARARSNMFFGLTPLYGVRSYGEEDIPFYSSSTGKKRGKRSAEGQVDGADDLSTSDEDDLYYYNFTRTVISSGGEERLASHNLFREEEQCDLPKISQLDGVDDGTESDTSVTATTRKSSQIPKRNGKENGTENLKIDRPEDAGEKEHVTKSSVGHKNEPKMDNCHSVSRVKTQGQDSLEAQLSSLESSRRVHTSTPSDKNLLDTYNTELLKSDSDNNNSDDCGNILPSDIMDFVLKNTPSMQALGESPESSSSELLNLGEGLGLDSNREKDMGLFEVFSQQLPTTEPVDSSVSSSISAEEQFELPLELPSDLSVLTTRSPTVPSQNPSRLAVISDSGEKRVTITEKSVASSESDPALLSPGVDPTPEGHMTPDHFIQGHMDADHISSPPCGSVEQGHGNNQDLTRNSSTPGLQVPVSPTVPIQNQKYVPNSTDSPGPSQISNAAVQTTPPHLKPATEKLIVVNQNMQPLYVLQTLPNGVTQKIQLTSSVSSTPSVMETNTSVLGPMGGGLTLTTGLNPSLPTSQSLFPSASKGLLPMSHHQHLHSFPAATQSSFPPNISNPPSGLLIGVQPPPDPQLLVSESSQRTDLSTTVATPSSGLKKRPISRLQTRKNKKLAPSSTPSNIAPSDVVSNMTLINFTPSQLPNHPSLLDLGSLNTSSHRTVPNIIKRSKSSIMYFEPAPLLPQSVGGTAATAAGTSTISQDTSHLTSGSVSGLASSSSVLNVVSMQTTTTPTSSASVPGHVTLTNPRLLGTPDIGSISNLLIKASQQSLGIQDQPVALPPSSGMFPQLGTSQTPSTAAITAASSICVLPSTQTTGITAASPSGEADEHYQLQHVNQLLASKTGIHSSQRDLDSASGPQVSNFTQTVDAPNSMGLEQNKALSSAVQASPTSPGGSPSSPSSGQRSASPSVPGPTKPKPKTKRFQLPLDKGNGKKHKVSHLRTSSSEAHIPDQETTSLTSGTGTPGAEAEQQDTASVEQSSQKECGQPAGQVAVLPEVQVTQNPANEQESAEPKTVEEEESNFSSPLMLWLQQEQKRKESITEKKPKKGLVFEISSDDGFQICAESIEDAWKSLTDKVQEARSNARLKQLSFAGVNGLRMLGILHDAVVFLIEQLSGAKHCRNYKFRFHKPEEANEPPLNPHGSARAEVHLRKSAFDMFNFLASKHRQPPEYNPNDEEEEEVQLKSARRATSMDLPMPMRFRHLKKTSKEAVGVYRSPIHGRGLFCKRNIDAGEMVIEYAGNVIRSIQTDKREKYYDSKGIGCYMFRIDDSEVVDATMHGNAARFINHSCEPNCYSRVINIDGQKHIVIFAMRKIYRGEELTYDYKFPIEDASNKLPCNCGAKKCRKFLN
The affinity purified MLL-CXXC domain, unlabeled HOX-A9 DNA strand, fluorescein (FLSN) labeled HOX-A9 DNA strand were kindly supplied by the laboratory of Dr. John Bushweller, University of Virginia. All reagents were stored in single use aliquots at -80C. Assay Reagents: Assay buffer: 50 mM TRIS-HCl pH 7.5, 50 mM NaCl, 1 mM DTT. Add 0.05% BSA prior to reaction setup. Assay Procedure: 1.Dispense 1 ul of a 7 uM MLL-CXXC solution prepared in assay buffer into column 1-48. 2.Transfer 23 nl of compounds and unlabeled HOX-A9 per well. 3.Incubate for 5 minutes at ambient. 4.Dispense 1ul of a 50 nM FLSN-HOX-A9 solution prepared in assay buffer into columns 1-48 5.Centrifuge for 30 seconds at 1000 RPM. 6.Incubate for 30 minutes at ambient. 7.Read using the Envision reader fluorescent polarization protocol.
In the case of `O=C(OCC1O[C@@H](OC(=O)c2cc(O)c(O)c(O)c2)[C@@H](OC(=O)c2cc(O)c(O)c(O)c2)[C@@H](OC(=O)c2cc(O)c(O)c(O)c2)[C@@H]1OC(=O)c1cc(O)c(O)c(O)c1)c1cc(O)c(O)c(O)c1` (stereo not given in full), the Potency is 31.6 µM (active).
For the compound `CCOC(=O)C(NS(=O)(=O)c1ccc(C)cc1)(C(F)(F)F)P(=O)(OCC(C)C)OCC(C)C` (stereo not given), the Potency entry is “inactive”.
Then `COC([CH2][Hg])CNC(=O)c1ccccc1OCC(=O)O` (stereo not given), with “inactive”; and `CN1CCCC(=C(c2cccs2)c2cccs2)C1`, with “inactive”.
Then `CC(C)COC(=O)n1c(=O)oc2ccc(S(=O)(=O)N3CCCCC3)cc21`, with “inactive”.
